# HIF-2a inh – inhibitors of HIF-2a | inhibition, % at 18.8 µM | hit rate 0.72% among 360,000 | AID 624352 | 786-0 RCC cells HIF-2a reporter, luciferase luminescence, overnight;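 active means inhibition of the luminescence signal of 40% or more relative to plate controls, in a single-dose primary screen at 18.75 µM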
# EWS-Fli inh – EWS/Fli transcriptional activity inhibition | A673 NR0B1-luciferase reporter, viability-normalised | inhibition, % at 12.6 µM | hit rate 0.67% among 350,000 | AID 651661;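 active means mean inhibition of at least 50% after viability correction, with every replicate also passing that limit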;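 further: firefly luciferase signal divided by Alamar Blue viability fluorescence both relative to DMSO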
# CF NFkB block – inhibitors of cystic fibrosis induced NF-kB; AID 588850; KKLEB NF-kB-GFP reporter, PAF-induced, GFP fluorescence overnight; inhibition, % at 5 µM; hit rate 0.86% among 360,000;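 active means at least 50% inhibition at 5 µM, scaled per plate between neutral and stimulator controls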;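 further: PAF is a Pseudomonas aeruginosa culture filtrate used as stimulus; plate controls were PAF-stimulated DMSO wells for no effect and unstimulated DMSO wells for full effect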
# PAX8 reporter – lowers PAX8-driven luciferase in RMG-I cells | inhibition, % at 12.6 µM | hit rate 1.2% among 360,000 | RMG-I TPO-luciferase reporter, SteadyGlo, 24 h | AID 652154;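 active means mean replicate inhibition at least 60% with every replicate also reaching 60%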;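 further: luciferase light reporting Pax8 driven TPO promoter activity; plate controls were median of neutral control wells for no effect and mitoxantrone controls for full effect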
# KKLEB cytotox – reduces viability of KKLEB cystic fibrosis airway cells. KKLEB CF airway cells viability, ATPlite luminescence, overnight; active compounds read low; cells stimulated with P. aeruginosa culture filtrate. activity change (cytotoxicity), % at 5 µM. hit rate 0.36% among 360,000;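 active means corrected activity change at or below -50% at 5 µM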
# Starred values were filed as active, the others as inactive; u = inconclusive; x = no result given. Most compounds without a hit are left out; they make up all but 2.1% or so of the library.
SMILES,HIF-2a inh,EWS-Fli inh,CF NFkB block,PAX8 reporter,KKLEB cytotox
CN1[C@H](C(=O)N2CCc3ccccc3C2)[C@@H](CO)[C@@H]2Cn3c(ccc(-c4ccccc4)c3=O)[C@@H]21,x,18,x,68*,x
Cc1ccc(S(=O)(=O)Nc2ccc3c(c2)C(=O)N([C@H](C)CO)C[C@H](C)[C@@H](CN(C)S(=O)(=O)c2ccc(C)cc2)OCCCC[C@H](C)O3)cc1,x,7,x,83*,x
Cc1noc(C)c1S(=O)(=O)Nc1cccc2c1O[C@@H](CN(C)Cc1ccc3c(c1)OCO3)[C@@H](C)CN([C@@H](C)CO)C2=O,x,4,x,x,x
Cc1ccc(C(=O)Nc2nnc(SCC(=O)N3CCCc4ccccc43)s2)cc1,34,49,3,21,-97*
COc1ccc(CC2C(=O)NC(C)C(=O)N(C)C3Cc4ccc(cc4)Oc4cc(ccc4O)CC(C(=O)NC(C)C(=O)NC(C)C(=O)N2C)N(C)C3=O)cc1 (stereo unspecified),82*,66*,88*,110*,-45
COc1ccc(Nc2nc(Nc3ccc(OC)cc3)nc(-n3[nH]c(=O)c(C)c3C)n2)cc1,-40,x,87*,x,-31
COc1ccccc1S(=O)(=O)N1CC[C@@H]2[C@@H](CO)Nc3ccc(-c4ccccc4)cc3[C@@H]21,x,7,x,70*,x
CN(C)c1ccc(C=C2C=C(c3ccccc3)OC2=O)cc1,-87,-21,-10,-34,-6
CCN1[C@H](C(=O)NCc2ccccc2)[C@@H](CO)[C@@H]2Cn3c(ccc(-c4ccccc4OC)c3=O)[C@@H]21,x,-7,x,x,x
CCC/C=C/c1ccc(CN2C(C)C(=O)N(Cc3cn(CCC4OCCCO4)nn3)CCS2(=O)=O)cc1 (stereo unspecified),7,5,-3,81*,12
CC1(C)N=C(N)N=C(N)N1c1cccc(CC(=O)Nc2ccccc2)c1,-5,12,12,19,0
COc1ccc(S(=O)(=O)Nc2ccc3c(c2)C(=O)N([C@@H](C)CO)C[C@@H](C)[C@@H](CN(C)S(=O)(=O)c2ccc(C)cc2)OCCCC[C@H](C)O3)cc1,x,4,x,-1,x
COc1cc(C2CC(=O)N(c3ccc(C)cc3)C(=O)C2)cc(OC)c1OC,11,53*,-5,20,0
Cc1cc(Br)ccc1OCCn1ccnc1,-2,8,-1,73*,-10
C=CCn1c(SCC(=O)c2[nH]c(C)c(C(=O)OCC)c2C)nc2scc(-c3ccc(OC)c(OC)c3)c2c1=O,9,x,56*,22,-42
CCN(CC)CCC(c1ccc(N(C)C)cc1)c1c(OC)cc(OC)c2c(-c3ccccc3)cc(=O)oc12 (stereo unspecified),5,8,-2,18,-13
CCCc1cn(CC[C@H]2CC[C@H](NC(=O)Cc3cccnc3)[C@H](CO)O2)nn1,x,5,x,0,x
C[C@H]1CN([C@@H](C)CO)C(=O)c2cc(NC(=O)CCCN(C)C)ccc2O[C@@H]1CN(C)C(=O)Nc1cccc2ccccc12,x,0,x,-4,x
COc1ccc([Si](C)(C)[C@H]2[C@H](CCO)O[C@@]3(C(=O)N(Cc4cccc(NC(C)=O)c4)c4ccccc43)[C@@H]2C)cc1,x,21,x,u,x
COc1cc(C(=O)NCC(=O)N2CCN(S(=O)(=O)c3cc(C)ccc3C)CC2)cc(OC)c1OC,32,54*,14,3,-16
Cn1nc(-c2ccccn2)nc2c(=O)n(C)c(=O)nc1-2,71*,37,100*,105*,-99*
Cc1ccc(S(=O)(=O)Nc2cccc3c2O[C@H](CN(C)S(=O)(=O)c2ccccc2)[C@@H](C)CN([C@H](C)CO)C3=O)cc1,x,-14,x,-17,x
COc1ccc(/C=C/c2cc(C(=O)O)c3ccccc3n2)cc1,22,70*,-11,9,-14
C[C@@H]1CN([C@@H](C)CO)C(=O)c2cc(NS(=O)(=O)c3cn(C)cn3)ccc2O[C@@H](C)CCCCO[C@H]1CN(C)C(=O)c1ccccc1,x,0,x,-8,x
O=C(NCC1CC1)C1Cc2c(-c3ccc(Cl)cc3)ccnc2O1 (stereo unspecified),11,-1,25,8,-10
SMILES,HIF-2a inh,EWS-Fli inh,CF NFkB block,PAX8 reporter,KKLEB cytotox
CO[C@@H]1CN(C)C(=O)c2ccc(NC(=O)C3CC3)cc2OC[C@@H](C)N(Cc2cccc(F)c2)C[C@H]1C,x,x,x,7,x
CCN1CCN(Cc2ccc(NC(=O)c3cc(NC(=O)c4ccc5n[nH]nc5c4)cc(OC)c3)cc2C(F)(F)F)CC1,-2,-15,5,4,-3
O=C(NC1CCC1)[C@@H]1[C@@H](CO)[C@@H]2Cn3c(cccc3=O)[C@@H]2N1CC1CCOCC1,x,-6,x,x,x
COc1ccccc1NC(=O)NCc1ccco1,8,6,3,2,2
CCc1ccc(C(=O)COC(=O)c2cc([N+](=O)[O-])ccc2N2CCOCC2)cc1,17,u,1,37,-4
C/C=C/c1cnc2c(c1)C(=O)N([C@@H](C)CO)C[C@@H](C)[C@@H](CN(C)C(=O)C1CC1)O2,x,-18,x,x,x
N#C/C(=C\Nc1ccc2c(c1)OCCO2)c1nc(-c2ccccc2)cs1,-1,-5,77*,3,-76*
C[C@H](NC(=O)c1nc[nH]c1C(=O)N[C@@H](Cc1ccccc1)C(=O)OC(C)(C)C)c1ccccc1,20,0,25,41,-14
O=C1C=C(N2CCOCC2)c2ccccc2C1=O,37,49,85*,74*,-76*
O=C(OCc1cnc(Cl)s1)c1ccccc1Cl,1,x,-3,x,-3
Oc1cc(Nc2ccccc2)cc2cccnc12,-4,15,78*,96*,-20
